Drawing on ChEMBL document CHEMBL3988442, “University of Dundee, Small-Polar-MMV Screening Library” (2021), this text covers Percent Effect for 20 molecules.

This experiment addresses T1, Proteasome subunit beta (Trypanosoma cruzi) (UniProt O96673).
T1 sequence (whole entry): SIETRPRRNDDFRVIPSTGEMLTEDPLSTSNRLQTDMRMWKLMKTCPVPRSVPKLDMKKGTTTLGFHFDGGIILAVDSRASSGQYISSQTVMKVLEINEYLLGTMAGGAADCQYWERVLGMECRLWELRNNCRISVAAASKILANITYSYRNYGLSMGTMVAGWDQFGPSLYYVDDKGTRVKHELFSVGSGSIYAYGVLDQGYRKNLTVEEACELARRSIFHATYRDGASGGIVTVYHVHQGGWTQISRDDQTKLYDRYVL
Description: Trypanosoma cruzi proteasome chymotrypsin-like activity (TcProtChymo) assay. Conditions: 9.37 µM. Also noted: scale not given: in the data most compounds retested in dose-response had high values. Format: functional.
Turning to `CC(=O)N1CCCC1c1nccc(C)n1` (stereo not given), the Percent Effect was 4.67%.

As to `CN(Cc1nccn1CC(F)(F)F)C(=O)c1cccc(C#N)c1`, the Percent Effect worked out at 3.74%.

`COc1ccc(-c2noc(CNC(C)Cn3cccn3)n2)c(OC)c1` (stereo not given) gave a Percent Effect of 9.9%.

Take `NCC(=O)N1CCCC(c2cncc(Nc3ncccn3)n2)C1` (stereo not given): the Percent Effect was determined as 10.3%.

As to `O=C(Cc1ccccc1)N1CCC2(CC(=O)N(c3ccsc3)C2)C1` (stereo not given), the Percent Effect is 13.8%.

Turning to `CCCSCC(=O)NS(=O)(=O)c1ccc2c(c1)OCCO2`, the Percent Effect came to 2.34%.

Regarding `O=C(NC1CC1)[C@H]1C[C@@H]2CCN(CCc3ccccc3)C[C@H]2O1`, the Percent Effect came to 4.85%.

`OC1CCCN(Cc2c(-c3ccco3)[nH]c3ncccc23)C1` (stereo not given) registered a Percent Effect of 11.1%.

For the molecule `Cn1cccc1C1CCCN1C(=O)NCCCn1cccn1` (stereo not given), the Percent Effect was 6.28%.

In the case of `O=C(NC1(c2nnn(CCO)n2)CCCC1)c1ccccc1`, the Percent Effect turned out to be 1.57%.

In the case of `O=C(Cc1ccccc1)N1CCC2(CC(=O)N(c3cccc(F)c3)C2)C1` (stereo not given), the Percent Effect was found to be 6.09%.

Molecule `c1cncc(C2COC3(CCN(CC4CC4)CC3)C2)c1` (stereo not given) gave a Percent Effect of 12.9%.

Molecule `Cc1nc(C2CCCN(C(=O)c3ccc(OCC4CC4)cc3)C2)no1` (stereo not given) yielded a Percent Effect of 7.19%.

`Cc1ncsc1C(=O)NC1CCN(CCC(N)=O)CC1` showed a Percent Effect of 4.56%.

In the case of `CCn1cc(N)c(C(=O)NCc2cnn(C)c2)n1`, the Percent Effect was determined as 9.48%.

On to `O=C(NCCNc1ccc(C(F)(F)F)cn1)c1ccc(Br)cc1F`, for which the Percent Effect worked out at 11.9%.

In turn, `CCc1ccc(C(=O)N2CCCC(c3noc(CC)n3)C2)o1` (stereo not given) displayed a Percent Effect of 4.12%.

With `CN(c1ccc(C(=O)NCCCN2CCOCC2)c(Cl)c1)S(C)(=O)=O`, the Percent Effect turned out to be 7.16%.

Molecule `CCN1CCCC1CN(CCN(C)C)S(=O)(=O)c1ccc(C#N)cc1` (stereo not given) had a Percent Effect of 3.73%.

Turning to `CN(C)C(C)(C)CNC(=O)C(C)(C)c1ccccc1F`, the Percent Effect stood at 13.2%.
